In PMC7862700, “An all-to-all approach to the identification of sequence-specific readers for epigenetic DNA modifications on cytosine”:

What was measured:
Assay in all cases: DAPPL (digital affinity profiling via proximity ligation, sequencing); 10 mM Tris-HCl pH 7.5, 50 mM NaCl, 1 mM DTT, 4% glycerol, room temperature, 30 min; GST-TFs on glutathione beads, 16-mer random dsDNA library, 0.1% formaldehyde crosslink after washing; high values mean tight binding
FLI1 = target: T1, FLI1 (Homo sapiens, UniProt Q01543 1-452); details: protein: recombinant; tags: N-terminal GST; dsDNA, one strand shown
T1 sequence: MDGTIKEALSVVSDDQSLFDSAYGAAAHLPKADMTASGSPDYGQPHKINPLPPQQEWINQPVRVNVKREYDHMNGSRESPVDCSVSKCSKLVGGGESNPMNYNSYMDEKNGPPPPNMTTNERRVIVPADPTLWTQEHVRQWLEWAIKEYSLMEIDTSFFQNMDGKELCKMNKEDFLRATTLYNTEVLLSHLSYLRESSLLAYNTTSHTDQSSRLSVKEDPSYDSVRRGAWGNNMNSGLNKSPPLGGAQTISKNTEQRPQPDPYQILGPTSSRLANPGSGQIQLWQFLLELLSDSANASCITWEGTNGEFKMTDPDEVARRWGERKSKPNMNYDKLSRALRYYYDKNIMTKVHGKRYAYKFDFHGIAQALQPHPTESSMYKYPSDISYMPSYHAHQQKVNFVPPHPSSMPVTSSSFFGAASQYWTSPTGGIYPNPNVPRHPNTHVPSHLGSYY
Outline: (§1)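 Each value of binding signal is a hexamer's read frequency for a factor divided by the same hexamer's frequency in the tag-only sample. Barcoded, bead-captured GST fusions of human transcription factors made in yeast were pooled with that sample and incubated with 200 nmole of a random double-stranded 16-mer DNA library in Tris/NaCl/DTT/glycerol buffer at room temperature for 30 min. Washing, 0.1% formaldehyde crosslinking, proximity ligation, PCR and Illumina NextSeq500 sequencing followed.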

ELK1 = target: T2, ELK1 (Homo sapiens, UniProt P19419 1-428); details: protein: recombinant; tags: N-terminal GST; dsDNA, one strand shown
T2 sequence: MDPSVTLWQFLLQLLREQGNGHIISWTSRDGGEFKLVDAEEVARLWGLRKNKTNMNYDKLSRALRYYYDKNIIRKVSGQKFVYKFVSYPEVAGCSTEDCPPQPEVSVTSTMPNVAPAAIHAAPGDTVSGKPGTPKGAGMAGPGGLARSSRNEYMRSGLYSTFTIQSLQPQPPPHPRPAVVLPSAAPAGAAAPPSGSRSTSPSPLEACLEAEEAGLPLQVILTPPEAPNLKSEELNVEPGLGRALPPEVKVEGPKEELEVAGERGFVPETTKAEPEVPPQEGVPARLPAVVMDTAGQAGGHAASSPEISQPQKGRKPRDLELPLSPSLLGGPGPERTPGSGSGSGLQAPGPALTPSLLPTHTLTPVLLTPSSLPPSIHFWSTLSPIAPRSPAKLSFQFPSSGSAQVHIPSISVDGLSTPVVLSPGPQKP
Outline: as §1

GABPA = target: T3, GABPA (Homo sapiens, UniProt Q06546 1-454); details: protein: recombinant; tags: N-terminal GST; dsDNA, one strand shown
T3 sequence: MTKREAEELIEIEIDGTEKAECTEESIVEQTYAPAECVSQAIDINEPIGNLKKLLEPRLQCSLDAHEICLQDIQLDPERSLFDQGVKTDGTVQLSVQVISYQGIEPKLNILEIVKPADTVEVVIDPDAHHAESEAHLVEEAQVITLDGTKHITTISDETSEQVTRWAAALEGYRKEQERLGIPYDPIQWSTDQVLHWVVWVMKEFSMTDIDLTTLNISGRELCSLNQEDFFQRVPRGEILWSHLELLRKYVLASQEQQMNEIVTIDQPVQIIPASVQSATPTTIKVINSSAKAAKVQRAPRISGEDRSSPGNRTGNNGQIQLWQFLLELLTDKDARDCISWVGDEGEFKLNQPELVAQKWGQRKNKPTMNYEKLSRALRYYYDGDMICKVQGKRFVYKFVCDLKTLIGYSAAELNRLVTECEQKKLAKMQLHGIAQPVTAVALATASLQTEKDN
Outline: as §1

ERG = target: T4, ERG (Homo sapiens, UniProt P11308 1-479); details: protein: recombinant; tags: N-terminal GST; dsDNA, one strand shown
T4 sequence: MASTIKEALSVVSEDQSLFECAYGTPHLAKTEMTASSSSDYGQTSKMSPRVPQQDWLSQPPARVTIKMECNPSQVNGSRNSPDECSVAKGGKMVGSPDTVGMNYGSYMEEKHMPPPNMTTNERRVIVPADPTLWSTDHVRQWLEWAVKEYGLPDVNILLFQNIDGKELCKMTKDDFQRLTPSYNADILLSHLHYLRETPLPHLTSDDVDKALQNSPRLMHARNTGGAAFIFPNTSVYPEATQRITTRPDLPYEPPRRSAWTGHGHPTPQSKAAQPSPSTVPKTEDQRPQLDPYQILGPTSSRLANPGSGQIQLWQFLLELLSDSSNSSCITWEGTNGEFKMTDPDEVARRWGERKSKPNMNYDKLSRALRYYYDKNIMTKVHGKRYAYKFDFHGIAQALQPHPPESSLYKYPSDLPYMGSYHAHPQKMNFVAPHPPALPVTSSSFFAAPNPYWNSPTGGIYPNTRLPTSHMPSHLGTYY
Outline: as §1

ELF1 = ELF1 (Homo sapiens, UniProt P32519 1-619); details: protein: recombinant; tags: N-terminal GST; dsDNA, one strand shown
ELF1, sequence (P32519 whole entry): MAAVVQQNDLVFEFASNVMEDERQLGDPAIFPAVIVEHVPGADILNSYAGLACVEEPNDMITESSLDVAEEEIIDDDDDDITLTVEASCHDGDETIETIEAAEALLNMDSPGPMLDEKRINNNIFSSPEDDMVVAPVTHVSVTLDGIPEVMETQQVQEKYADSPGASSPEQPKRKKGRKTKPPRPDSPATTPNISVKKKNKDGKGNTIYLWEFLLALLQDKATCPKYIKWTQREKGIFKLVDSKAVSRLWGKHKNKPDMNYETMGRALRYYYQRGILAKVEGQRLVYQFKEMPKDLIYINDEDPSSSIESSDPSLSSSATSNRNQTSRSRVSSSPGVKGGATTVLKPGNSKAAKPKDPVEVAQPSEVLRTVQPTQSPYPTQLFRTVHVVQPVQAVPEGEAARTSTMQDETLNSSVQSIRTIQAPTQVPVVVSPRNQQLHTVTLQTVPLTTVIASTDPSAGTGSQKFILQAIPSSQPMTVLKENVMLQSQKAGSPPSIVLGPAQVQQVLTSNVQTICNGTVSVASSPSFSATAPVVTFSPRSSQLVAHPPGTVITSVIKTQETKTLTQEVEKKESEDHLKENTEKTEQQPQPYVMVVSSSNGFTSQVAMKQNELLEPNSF
Outline: as §1

EHF = target: T5, EHF (Homo sapiens, UniProt Q9NZC4 1-300); details: protein: recombinant; tags: N-terminal GST; dsDNA, one strand shown
T5 sequence: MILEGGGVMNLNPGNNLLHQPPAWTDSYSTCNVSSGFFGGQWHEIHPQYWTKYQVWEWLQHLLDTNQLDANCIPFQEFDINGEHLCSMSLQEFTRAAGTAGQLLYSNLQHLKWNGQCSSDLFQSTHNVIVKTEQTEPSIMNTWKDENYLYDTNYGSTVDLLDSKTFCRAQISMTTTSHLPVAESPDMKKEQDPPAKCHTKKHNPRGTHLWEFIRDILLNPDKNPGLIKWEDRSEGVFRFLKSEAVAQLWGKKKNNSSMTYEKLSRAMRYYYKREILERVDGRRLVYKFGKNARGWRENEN
Outline: as §1

SPI1 = SPI1 (Homo sapiens, UniProt P17947 1-270); details: protein: recombinant; tags: N-terminal GST; dsDNA, one strand shown
Outline: as §1

SPIB = SPIB (Homo sapiens, UniProt Q01892 1-262); details: protein: recombinant; tags: N-terminal GST; dsDNA, one strand shown
SPIB, sequence (Q01892 whole entry): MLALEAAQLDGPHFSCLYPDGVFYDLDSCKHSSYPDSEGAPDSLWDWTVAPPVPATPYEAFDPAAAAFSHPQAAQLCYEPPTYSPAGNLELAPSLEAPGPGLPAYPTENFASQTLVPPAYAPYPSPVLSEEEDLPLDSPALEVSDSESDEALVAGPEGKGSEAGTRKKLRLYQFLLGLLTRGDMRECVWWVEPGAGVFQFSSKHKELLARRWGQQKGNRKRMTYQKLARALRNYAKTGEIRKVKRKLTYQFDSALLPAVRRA
Outline: as §1

ELK3 = target: T6, ELK3 (Homo sapiens, UniProt P41970 1-407); details: protein: recombinant; tags: N-terminal GST; dsDNA, one strand shown
T6 sequence: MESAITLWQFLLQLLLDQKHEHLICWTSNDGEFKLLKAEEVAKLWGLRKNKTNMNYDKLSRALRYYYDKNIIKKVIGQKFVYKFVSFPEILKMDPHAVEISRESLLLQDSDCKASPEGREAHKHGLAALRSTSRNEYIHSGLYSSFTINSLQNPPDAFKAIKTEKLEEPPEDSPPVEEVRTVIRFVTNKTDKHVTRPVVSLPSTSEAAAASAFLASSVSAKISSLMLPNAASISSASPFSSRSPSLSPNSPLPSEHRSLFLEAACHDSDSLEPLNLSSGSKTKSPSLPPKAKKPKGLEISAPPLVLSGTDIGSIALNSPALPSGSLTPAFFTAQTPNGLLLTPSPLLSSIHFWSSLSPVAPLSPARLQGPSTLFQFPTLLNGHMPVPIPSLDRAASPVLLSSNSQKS
Outline: as §1

FEV = target: T7, FEV (Homo sapiens, UniProt Q99581 1-238); details: protein: recombinant; tags: N-terminal GST; dsDNA, one strand shown
T7 sequence: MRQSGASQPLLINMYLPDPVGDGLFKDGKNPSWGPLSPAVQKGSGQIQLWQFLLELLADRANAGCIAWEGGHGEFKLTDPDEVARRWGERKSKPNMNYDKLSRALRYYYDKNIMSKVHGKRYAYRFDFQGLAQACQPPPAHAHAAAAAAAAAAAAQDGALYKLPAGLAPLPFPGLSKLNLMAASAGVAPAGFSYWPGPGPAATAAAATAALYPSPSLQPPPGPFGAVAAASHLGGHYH
Outline: as §1

ETV5 = ETV5 (Homo sapiens, UniProt P41161 1-510); details: protein: recombinant; tags: N-terminal GST; dsDNA, one strand shown
ETV5, sequence (P41161 whole entry): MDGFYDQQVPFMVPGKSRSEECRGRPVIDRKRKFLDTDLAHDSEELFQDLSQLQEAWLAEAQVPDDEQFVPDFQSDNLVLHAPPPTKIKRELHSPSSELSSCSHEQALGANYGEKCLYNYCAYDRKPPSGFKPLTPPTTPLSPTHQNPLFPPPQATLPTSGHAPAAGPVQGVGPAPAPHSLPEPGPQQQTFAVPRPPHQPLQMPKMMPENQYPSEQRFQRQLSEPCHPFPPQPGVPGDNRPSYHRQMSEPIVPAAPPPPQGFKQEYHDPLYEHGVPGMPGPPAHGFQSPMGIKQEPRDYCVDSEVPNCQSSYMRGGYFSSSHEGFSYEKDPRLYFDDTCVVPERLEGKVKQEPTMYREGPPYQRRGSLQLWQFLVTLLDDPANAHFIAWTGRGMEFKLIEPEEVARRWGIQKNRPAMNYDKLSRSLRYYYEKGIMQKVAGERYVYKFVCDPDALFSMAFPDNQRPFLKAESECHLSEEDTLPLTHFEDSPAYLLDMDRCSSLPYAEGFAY
Outline: as §1

HSF1 = HSF1 (Homo sapiens, UniProt Q00613 1-529); details: protein: recombinant; tags: N-terminal GST; chain copies: 3; dsDNA, one strand shown
HSF1, sequence (Q00613 whole entry): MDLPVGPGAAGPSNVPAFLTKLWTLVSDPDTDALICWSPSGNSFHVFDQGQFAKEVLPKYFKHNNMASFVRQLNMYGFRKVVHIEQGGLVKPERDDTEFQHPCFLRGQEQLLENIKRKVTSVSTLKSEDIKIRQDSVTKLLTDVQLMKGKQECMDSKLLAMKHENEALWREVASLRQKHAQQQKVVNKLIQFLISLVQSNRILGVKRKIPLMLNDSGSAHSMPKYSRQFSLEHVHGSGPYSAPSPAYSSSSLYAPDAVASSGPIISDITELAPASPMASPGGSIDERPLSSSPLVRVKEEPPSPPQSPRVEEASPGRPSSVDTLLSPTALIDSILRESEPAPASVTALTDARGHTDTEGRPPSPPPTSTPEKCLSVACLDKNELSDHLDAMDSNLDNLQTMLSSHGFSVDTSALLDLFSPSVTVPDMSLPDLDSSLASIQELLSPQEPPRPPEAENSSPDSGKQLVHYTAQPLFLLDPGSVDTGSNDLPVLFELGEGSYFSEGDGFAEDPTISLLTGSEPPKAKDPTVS
Outline: as §1

SPIC = target: T8, SPIC (Homo sapiens, UniProt Q8N5J4 1-248); details: protein: recombinant; tags: N-terminal GST; dsDNA, one strand shown
T8 sequence: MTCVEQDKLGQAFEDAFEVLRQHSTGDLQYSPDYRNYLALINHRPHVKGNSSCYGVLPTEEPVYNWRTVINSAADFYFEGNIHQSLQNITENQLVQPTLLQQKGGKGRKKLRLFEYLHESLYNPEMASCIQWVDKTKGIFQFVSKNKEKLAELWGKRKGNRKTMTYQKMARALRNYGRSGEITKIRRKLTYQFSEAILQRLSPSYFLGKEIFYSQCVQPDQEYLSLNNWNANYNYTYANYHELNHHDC
Outline: as §1

ELF4 = ELF4 (Homo sapiens, UniProt Q99607 1-663); details: protein: recombinant; tags: N-terminal GST; dsDNA, one strand shown
ELF4, sequence (Q99607 whole entry): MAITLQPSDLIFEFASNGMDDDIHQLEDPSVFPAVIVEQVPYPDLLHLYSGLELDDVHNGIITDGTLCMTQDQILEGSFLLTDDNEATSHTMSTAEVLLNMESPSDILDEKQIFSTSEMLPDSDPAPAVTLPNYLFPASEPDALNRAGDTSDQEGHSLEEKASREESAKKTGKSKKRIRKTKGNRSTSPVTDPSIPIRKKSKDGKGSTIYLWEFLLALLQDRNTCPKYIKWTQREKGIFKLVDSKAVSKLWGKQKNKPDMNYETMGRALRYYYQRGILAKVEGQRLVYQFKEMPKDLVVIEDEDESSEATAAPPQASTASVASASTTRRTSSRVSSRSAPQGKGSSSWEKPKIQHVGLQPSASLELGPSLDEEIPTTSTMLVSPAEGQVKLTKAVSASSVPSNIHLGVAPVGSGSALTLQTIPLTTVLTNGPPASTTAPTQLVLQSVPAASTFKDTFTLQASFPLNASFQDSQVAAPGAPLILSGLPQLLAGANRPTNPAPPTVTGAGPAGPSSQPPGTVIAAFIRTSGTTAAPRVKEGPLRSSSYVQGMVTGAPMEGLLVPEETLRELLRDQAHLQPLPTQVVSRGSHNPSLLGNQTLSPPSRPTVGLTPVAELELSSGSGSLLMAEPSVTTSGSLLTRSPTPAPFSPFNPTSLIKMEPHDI
Outline: as §1

ELK4 = target: T9, ELK4 (Homo sapiens, UniProt P28324-2 1-405); details: protein: recombinant; tags: N-terminal GST; dsDNA, one strand shown
T9 sequence: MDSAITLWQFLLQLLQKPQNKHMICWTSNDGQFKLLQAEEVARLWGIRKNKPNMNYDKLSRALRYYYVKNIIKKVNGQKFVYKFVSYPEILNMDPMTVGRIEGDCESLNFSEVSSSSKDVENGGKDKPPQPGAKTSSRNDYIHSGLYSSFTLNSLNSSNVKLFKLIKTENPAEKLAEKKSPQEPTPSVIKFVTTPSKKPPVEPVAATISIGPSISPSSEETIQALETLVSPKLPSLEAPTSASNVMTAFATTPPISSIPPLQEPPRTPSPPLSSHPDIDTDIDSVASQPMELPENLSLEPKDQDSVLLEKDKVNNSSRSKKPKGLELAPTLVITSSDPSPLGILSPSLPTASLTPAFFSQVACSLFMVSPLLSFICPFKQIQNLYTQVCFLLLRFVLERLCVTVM
Outline: as §1

ETV2 = target: T10, ETV2 (Homo sapiens, UniProt O00321 1-342); details: protein: recombinant; tags: N-terminal GST; dsDNA, one strand shown
T10 sequence: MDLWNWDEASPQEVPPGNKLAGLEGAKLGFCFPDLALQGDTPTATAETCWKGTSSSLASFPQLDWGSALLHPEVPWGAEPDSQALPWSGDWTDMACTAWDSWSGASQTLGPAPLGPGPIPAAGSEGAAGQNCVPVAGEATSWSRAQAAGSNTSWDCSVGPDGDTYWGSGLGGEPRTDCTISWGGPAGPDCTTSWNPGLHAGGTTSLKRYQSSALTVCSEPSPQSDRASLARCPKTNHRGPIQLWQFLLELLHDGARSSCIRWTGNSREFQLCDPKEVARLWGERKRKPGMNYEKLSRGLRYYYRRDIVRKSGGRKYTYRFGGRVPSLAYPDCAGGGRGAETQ
Outline: as §1

ELF3 = target: T11, ELF3 (Homo sapiens, UniProt P78545 1-371); details: protein: recombinant; tags: N-terminal GST; dsDNA, one strand shown
T11 sequence: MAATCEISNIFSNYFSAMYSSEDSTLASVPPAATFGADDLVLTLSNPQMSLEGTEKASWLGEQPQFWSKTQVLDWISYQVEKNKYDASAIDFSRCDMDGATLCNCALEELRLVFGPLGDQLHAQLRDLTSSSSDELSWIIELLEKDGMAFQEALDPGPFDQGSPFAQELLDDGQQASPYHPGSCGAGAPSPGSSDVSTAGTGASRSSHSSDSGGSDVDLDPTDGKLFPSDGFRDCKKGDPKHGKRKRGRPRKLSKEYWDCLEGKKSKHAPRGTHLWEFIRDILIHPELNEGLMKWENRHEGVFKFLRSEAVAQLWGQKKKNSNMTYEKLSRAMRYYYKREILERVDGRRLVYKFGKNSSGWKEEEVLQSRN
Outline: as §1

CRX = CRX (Homo sapiens, UniProt O43186 1-299); details: protein: recombinant; tags: N-terminal GST; dsDNA, one strand shown
CRX, sequence (O43186 whole entry): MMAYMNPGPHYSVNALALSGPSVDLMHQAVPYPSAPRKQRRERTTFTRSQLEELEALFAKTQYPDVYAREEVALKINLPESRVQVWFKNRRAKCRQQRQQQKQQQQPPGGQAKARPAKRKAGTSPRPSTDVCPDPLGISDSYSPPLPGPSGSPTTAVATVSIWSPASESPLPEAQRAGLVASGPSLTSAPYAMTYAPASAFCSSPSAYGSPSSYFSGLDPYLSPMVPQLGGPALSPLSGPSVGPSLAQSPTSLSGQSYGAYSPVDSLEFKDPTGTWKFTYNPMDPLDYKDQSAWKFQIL
Outline: as §1

ETV1 = ETV1 (Homo sapiens, UniProt P50549 1-477); details: protein: recombinant; tags: N-terminal GST; dsDNA, one strand shown
ETV1, sequence (P50549 whole entry): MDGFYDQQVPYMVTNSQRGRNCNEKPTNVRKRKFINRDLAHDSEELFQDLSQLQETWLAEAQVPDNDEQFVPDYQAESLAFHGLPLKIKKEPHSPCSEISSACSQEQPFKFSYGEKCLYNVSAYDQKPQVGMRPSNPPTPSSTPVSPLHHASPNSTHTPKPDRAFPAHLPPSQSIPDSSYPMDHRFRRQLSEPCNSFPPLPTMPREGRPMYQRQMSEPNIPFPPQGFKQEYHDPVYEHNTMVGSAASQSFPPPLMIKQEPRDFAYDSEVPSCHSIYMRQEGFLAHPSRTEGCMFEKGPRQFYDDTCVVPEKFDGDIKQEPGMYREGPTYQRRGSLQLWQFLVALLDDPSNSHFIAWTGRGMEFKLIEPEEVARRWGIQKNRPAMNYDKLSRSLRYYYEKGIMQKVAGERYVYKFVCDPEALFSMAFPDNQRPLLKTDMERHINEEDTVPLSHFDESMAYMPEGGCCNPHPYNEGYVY
Outline: as §1

In the case of TCACGT, the binding signal (FLI1) is reported as 1.28 fold enrichment (6-mer frequency, TF over GST control), the binding signal (ELK1) is reported as 1.3 fold enrichment (6-mer frequency, TF over GST control) and the binding signal (GABPA) is reported as 1.31 fold enrichment (6-mer frequency, TF over GST control). The binding signal (ERG) was 1.29 fold enrichment (6-mer frequency, TF over GST control), the binding signal (ELF1) was 1.17 fold enrichment (6-mer frequency, TF over GST control) and the binding signal (EHF) was 1.14 fold enrichment (6-mer frequency, TF over GST control). For the same sequence, the binding signal (SPI1) was 1.24 fold enrichment (6-mer frequency, TF over GST control), the binding signal (SPIB) was 1.18 fold enrichment (6-mer frequency, TF over GST control) and the binding signal (ELK3) was 1.16 fold enrichment (6-mer frequency, TF over GST control). For the same sequence, the binding signal (FEV) was 1.19 fold enrichment (6-mer frequency, TF over GST control), the binding signal (ETV5) was 1.24 fold enrichment (6-mer frequency, TF over GST control) and the binding signal (HSF1) was 1.13 fold enrichment (6-mer frequency, TF over GST control). For the same sequence, the binding signal (SPIC) was 1.19 fold enrichment (6-mer frequency, TF over GST control), the binding signal (ELF4) was 1.23 fold enrichment (6-mer frequency, TF over GST control) and the binding signal (ELK4) was 1.27 fold enrichment (6-mer frequency, TF over GST control). The binding signal (ETV2) was 1.02 fold enrichment (6-mer frequency, TF over GST control), the binding signal (ELF3) was 1.01 fold enrichment (6-mer frequency, TF over GST control) and the binding signal (CRX) was 1.15 fold enrichment (6-mer frequency, TF over GST control). For the same sequence, the binding signal (ETV1) was 1.26 fold enrichment (6-mer frequency, TF over GST control).
